Measured values as given in the supplement of paper PMC3334620.
Whole data set: some 33,000 sequences, median “E-score (-0.5 to 0.5)” near -0.0059, cut for the highest 2% near 0.26. The sample holds the highest values, similar sequences and a random draw of the others, so the mix is not that of the screen.

What follows are sequences tested against T1, Cin5 (UniProt P40917) (assay: PBM E-score (8-mer binding enrichment) (E-score (-0.5 to 0.5)); higher = stronger / more preferred TF binding). Details: protein concentration: 100 nM; construct: GST-full length.
T1 sequence: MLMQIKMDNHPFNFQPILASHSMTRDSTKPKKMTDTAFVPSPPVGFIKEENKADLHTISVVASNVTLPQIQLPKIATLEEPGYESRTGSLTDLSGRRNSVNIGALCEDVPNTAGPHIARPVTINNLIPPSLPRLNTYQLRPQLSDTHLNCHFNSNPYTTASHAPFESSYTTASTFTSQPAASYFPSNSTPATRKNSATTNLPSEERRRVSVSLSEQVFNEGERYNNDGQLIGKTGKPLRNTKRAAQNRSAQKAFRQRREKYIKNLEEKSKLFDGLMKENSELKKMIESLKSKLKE
Procedure: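 Universal 'all 10-mer' protein binding microarrays (Agilent AMADID 015681) probed with GST-tagged S. cerevisiae TFs (full-length or DBD) made by in vitro transcription/translation (PURExpress), about 100-200 nM. Bound TF was detected with fluorescent anti-GST. Each ungapped 8-mer (which stands for itself and its reverse complement) is scored by the PBM enrichment score (E-score), a modified Wilcoxon-Mann-Whitney statistic from -0.5 to +0.5, computed with the Universal PBM Analysis Suite. Scale: above 0.35 generally sequence-specific binding.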
CTCATTTC was tested, and the “PBM E-score” value was -0.04.
With ACATAAGA the “PBM E-score” value was 0.3.
CCGCCACG was tested, and the “PBM E-score” value was -0.222.
For CTCTGGCC, the “PBM E-score” value was -0.234.
With ACAAGTAT the “PBM E-score” value was 0.221.
In the case of ACGGCAAG, the “PBM E-score” value is reported as -0.0312.
For ATGATTCG, the “PBM E-score” value was 0.053.
CTGATTAC was tested, and the “PBM E-score” value was 0.378.
With CACTGCCA the “PBM E-score” value was -0.0785.
In the case of AAAATATA, the “PBM E-score” value is reported as 0.159.
ATACTGTC was tested, and the “PBM E-score” value was 0.208.
With ATGGTAGG the “PBM E-score” value was -0.0925.
In the case of ACCCCGGA, the “PBM E-score” value is reported as -0.00022.
With ATATTAAG the “PBM E-score” value was 0.122.
For GCCGTGAC, the “PBM E-score” value was -0.0205.
With ATATCGCA the “PBM E-score” value was -0.00978.
For CATAATTC, the “PBM E-score” value was 0.138.
AATAATTC was tested, and the “PBM E-score” value was 0.261.
AATCGATA was tested, and the “PBM E-score” value was 0.247.
With AATGGAAC the “PBM E-score” value was 0.103.
ATTACAAG was tested, and the “PBM E-score” value was 0.131.
With GCGCATAA the “PBM E-score” value was 0.187.
In the case of AGGAGAGC, the “PBM E-score” value is reported as -0.394.
With AGTAATGA the “PBM E-score” value was 0.13.
In the case of ATGGAATA, the “PBM E-score” value is reported as 0.322.
For CTTTCGCC, the “PBM E-score” value was -0.0892.
In the case of AACGCGCT, the “PBM E-score” value is reported as -0.0706.
With AAATGAAA the “PBM E-score” value was 0.266.
With CAATTCCC the “PBM E-score” value was 0.112.
For CAGCTAAG, the “PBM E-score” value was -0.252.
With AGCACGAT the “PBM E-score” value was 0.0861.
For GTATGATA, the “PBM E-score” value was 0.275.
With CAAAGTCA the “PBM E-score” value was 0.107.
CTGTAATC was tested, and the “PBM E-score” value was 0.128.
GTGATAAC was tested, and the “PBM E-score” value was 0.125.
With CACGAAGA the “PBM E-score” value was 0.132.
With CTGATGAA the “PBM E-score” value was 0.0259.
With TATTCGAA the “PBM E-score” value was 0.0697.
In the case of CGGAGTGA, the “PBM E-score” value is reported as 0.0979.
CATTAACG was tested, and the “PBM E-score” value was 0.0883.
With ACAACCTA the “PBM E-score” value was 0.0123.
For AGACTGCT, the “PBM E-score” value was -0.00887.
ACTTAGAC was tested, and the “PBM E-score” value was 0.0559.
In the case of AGATTACA, the “PBM E-score” value is reported as 0.286.
In the case of CTATATAC, the “PBM E-score” value is reported as 0.313.
For ATACTAAA, the “PBM E-score” value was 0.265.
In the case of AACATTAC, the “PBM E-score” value is reported as 0.148.
With CCTAGGGC the “PBM E-score” value was -0.254.
For ACATTATG, the “PBM E-score” value was 0.106.
For CTAGATAA, the “PBM E-score” value was 0.0277.
CAACCGTC was tested, and the “PBM E-score” value was -0.179.
With TAATAATA the “PBM E-score” value was 0.274.
For ATTAATAC, the “PBM E-score” value was 0.27.
With GCGGCGCC the “PBM E-score” value was 0.115.
ATTGGCGG was tested, and the “PBM E-score” value was -0.0494.
ATAGATAC was tested, and the “PBM E-score” value was 0.224.
For GAATACCA, the “PBM E-score” value was 0.207.
In the case of ACGTCAGC, the “PBM E-score” value is reported as 0.394.
For GACAGCTC, the “PBM E-score” value was -0.237.
With AATGATAA the “PBM E-score” value was 0.227.
For GAGCTTTA, the “PBM E-score” value was -0.0441.
For CATTACTA, the “PBM E-score” value was 0.189.
In the case of AATAAATA, the “PBM E-score” value is reported as 0.293.
In the case of GGACTTAA, the “PBM E-score” value is reported as -0.15.
In the case of GGCAACCA, the “PBM E-score” value is reported as -0.0499.
With CCGAATTA the “PBM E-score” value was 0.0794.
For AGTACGAG, the “PBM E-score” value was 0.0932.
With ATCAAACA the “PBM E-score” value was 0.274.
In the case of AAACAATA, the “PBM E-score” value is reported as 0.287.
With AGTATTAG the “PBM E-score” value was 0.275.
CAATATGA was tested, and the “PBM E-score” value was 0.118.
For AGTAAGCA, the “PBM E-score” value was 0.283.
For ATTAATTC, the “PBM E-score” value was 0.238.
ATTGGGTA was tested, and the “PBM E-score” value was 0.0825.
For AGCTGAAG, the “PBM E-score” value was 0.0392.
In the case of CCATAAAC, the “PBM E-score” value is reported as -0.114.
In the case of GCTGGCCC, the “PBM E-score” value is reported as -0.269.
In the case of TTATAAAA, the “PBM E-score” value is reported as 0.289.
For AATTACAG, the “PBM E-score” value was 0.107.
With CTTTGTAA the “PBM E-score” value was 0.115.
For ATTATGTC, the “PBM E-score” value was 0.27.
In the case of CGACGTCC, the “PBM E-score” value is reported as 0.0493.
In the case of ACCATTGG, the “PBM E-score” value is reported as 0.0343.
With CTGCCAAA the “PBM E-score” value was -0.065.
With CCGGTTTC the “PBM E-score” value was 0.0044.
With CCTGCGAG the “PBM E-score” value was -0.0365.
ACACACCG was tested, and the “PBM E-score” value was -0.137.
ATTATACG was tested, and the “PBM E-score” value was 0.257.
In the case of CTGCTTTC, the “PBM E-score” value is reported as 0.058.
With CCACGCAG the “PBM E-score” value was -0.0201.
With CCTAGAGA the “PBM E-score” value was -0.119.
For GATTAGTA, the “PBM E-score” value was 0.254.
TCTGCACA was tested, and the “PBM E-score” value was -0.00335.
With ATTAATGC the “PBM E-score” value was 0.19.
In the case of CAGTATCA, the “PBM E-score” value is reported as 0.0369.
CACATAAG was tested, and the “PBM E-score” value was 0.109.
With GAGTATTA the “PBM E-score” value was 0.178.
GTTAACAA was tested, and the “PBM E-score” value was 0.17.
With CAACATAG the “PBM E-score” value was 0.0889.
CTACACCA was tested, and the “PBM E-score” value was -0.00077.
With CATCGAAA the “PBM E-score” value was -0.0105.
In the case of ATACTGAT, the “PBM E-score” value is reported as 0.283.
CGTATGAA was tested, and the “PBM E-score” value was 0.188.
For TTAATCAA, the “PBM E-score” value was 0.166.
With AGTATCCC the “PBM E-score” value was 0.0604.
In the case of AAAGGCGG, the “PBM E-score” value is reported as -0.104.
GCTTGAAA was tested, and the “PBM E-score” value was 0.0153.
CCAGCGCA was tested, and the “PBM E-score” value was -0.132.
With ACGAGGTA the “PBM E-score” value was 0.0339.
With TATATCAA the “PBM E-score” value was 0.196.
ACAACCGT was tested, and the “PBM E-score” value was -0.172.
In the case of AAACCATT, the “PBM E-score” value is reported as 0.045.
GCACCGAC was tested, and the “PBM E-score” value was -0.0796.
CTCAGGGA was tested, and the “PBM E-score” value was -0.0496.
For ATAAATAC, the “PBM E-score” value was 0.279.
In the case of ACATAAGT, the “PBM E-score” value is reported as 0.195.
For CATTGCAA, the “PBM E-score” value was -0.0643.
AATAACCT was tested, and the “PBM E-score” value was 0.061.
In the case of AAAGCATC, the “PBM E-score” value is reported as 0.134.
For GAACTGGA, the “PBM E-score” value was 0.158.
ATACAATA was tested, and the “PBM E-score” value was 0.278.
For AGGCTTAG, the “PBM E-score” value was 0.0724.
In the case of ATGACATA, the “PBM E-score” value is reported as 0.296.
ATACCTAC was tested, and the “PBM E-score” value was 0.046.
With AAGTAATT the “PBM E-score” value was 0.181.
In the case of ACATCATG, the “PBM E-score” value is reported as 0.0711.
For CATGATTA, the “PBM E-score” value was 0.321.
In the case of CGACATAG, the “PBM E-score” value is reported as 0.00383.
ATCACCTG was tested, and the “PBM E-score” value was 0.148.
In the case of CTAATAAA, the “PBM E-score” value is reported as 0.164.
With AACCCAGA the “PBM E-score” value was -0.0895.
For AAAAGCCC, the “PBM E-score” value was -0.0247.
CAGCAAAG was tested, and the “PBM E-score” value was -0.0276.
With AACGCACT the “PBM E-score” value was -0.037.
In the case of CAAATGGA, the “PBM E-score” value is reported as -0.0888.
AGAACCTG was tested, and the “PBM E-score” value was -0.127.
With AATTAGAT the “PBM E-score” value was 0.294.
TATAGCCA was tested, and the “PBM E-score” value was 0.111.
In the case of AATGCAAA, the “PBM E-score” value is reported as 0.275.
With TAATATAA the “PBM E-score” value was 0.355.
CCTAATTA was tested, and the “PBM E-score” value was 0.0517.
With GTAATTTA the “PBM E-score” value was 0.27.
For GTGACTAA, the “PBM E-score” value was 0.123.
CGTTCAAA was tested, and the “PBM E-score” value was -0.0884.
In the case of AATAATCT, the “PBM E-score” value is reported as 0.345.
In the case of AAATGATT, the “PBM E-score” value is reported as 0.294.
For CGAATTAC, the “PBM E-score” value was 0.0723.
In the case of GTATAACA, the “PBM E-score” value is reported as 0.126.
With AATTACGC the “PBM E-score” value was 0.073.
For CGTCCCAC, the “PBM E-score” value was -0.0257.
For AGTAAGTA, the “PBM E-score” value was 0.227.
With ACTACGTG the “PBM E-score” value was -0.223.
With CTCTACAC the “PBM E-score” value was -0.0485.
TGCTTACA was tested, and the “PBM E-score” value was 0.305.
With ACGCACTA the “PBM E-score” value was 0.0242.
CTCACGCC was tested, and the “PBM E-score” value was -0.0928.
With GTGGAGGA the “PBM E-score” value was -0.0744.
ACAGGCTA was tested, and the “PBM E-score” value was -0.0671.
In the case of ATCATAAA, the “PBM E-score” value is reported as 0.131.
With CTATATAG the “PBM E-score” value was 0.103.
TACATAAA was tested, and the “PBM E-score” value was 0.323.
In the case of ATCCAACA, the “PBM E-score” value is reported as 0.0603.
With CCGCCCCA the “PBM E-score” value was 0.109.
ATTTTATG was tested, and the “PBM E-score” value was 0.208.
AAGTTGTC was tested, and the “PBM E-score” value was 0.127.
For ATTTACGC, the “PBM E-score” value was 0.0814.
AGATTACG was tested, and the “PBM E-score” value was 0.419.
In the case of ACTTTACG, the “PBM E-score” value is reported as 0.119.
For CATAAATA, the “PBM E-score” value was 0.183.
With ACGCAGTA the “PBM E-score” value was -0.15.
GGTGATTA was tested, and the “PBM E-score” value was 0.213.
For AATTCCAA, the “PBM E-score” value was 0.0946.
